The source of these data is PubChem BioAssay (NCATS).

A short description of assay [1]: Cytotoxicity counterscreen for NFkB agonists and antagonists (AID 624476).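 Also: cells exposed to compound for 48 hours.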 Also: potency is read from the fitted curve at half-maximal effect. In general terms: Counterscreens check selectivity or assay interference.
The target in assay [2] is Glutaminase kidney isoform, mitochondrial (Homo sapiens) (UniProt O94925). In words: qHTS for Inhibitors of Glutaminase (GLS): LOPAC Validation (AID 624146). Also: nearly all actives have a fitted effect of over 60% in size. Also: potency is read from the fitted curve at half-maximal effect. A digest of the protocol: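 hKGA; 45 mM KH2PO4 pH 8.2 + 0.02% Tween-20; cpd via pin tool; 1 mM Gln soln; GluOx/HRP/Amplex Red; RT 30 min; fluor. t0 & final.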
(In qHTS, concentration-response curves come from the screen itself.)

A short description of assay [3]: qHTS of Trypanosoma Brucei Inhibitors: LOPAC Validation (AID 624147). A digest of the protocol: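 Glycolytic pyruvate kinase of T. brucei was incubated with substrate, test compound and 130 uM ADP for 45 minutes at room temperature. Luminescent Kinase-Glo Plus signal was measured after 10 minutes.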
In assay [4] the target is Glucagon-like peptide 1 receptor (Homo sapiens) (UniProt P43220). In words: qHTS of GLP-1 Receptor Agonists: LOPAC Validation (AID 624148).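 Also: higher luminescence signal means agonism.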 In outline:
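HEK293 cells stably co-expressing a cAMP-responsive luciferase reporter and a hypersensitive GLP-1R were plated 12 h at 37 °C and exposed to compounds for 4-6 hr at 37 °C, 5% CO2. Luminescence was read 12 min after adding detection reagent.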

A short description of assay [5]: qHTS of Nrf2 Activators: LOPAC Validation (AID 624149). In outline:
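Luminescence read-out of ARE-luciferase activation: AREc32_Fluc cells treated with compounds for 24 hr at 37 deg C, then lysed with Steady-Glo for 30 min at room temperature before reading.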

The nature of assay [6]: HTS Assay for Allosteric Antagonists of the Human D2 Dopamine Receptor: Hit Validation in HTRF (AID 624455). Also: potency is read from the fitted curve at half-maximal effect.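 Also: stable D1 dopamine receptor cell line scored for blocking the D1 response.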 In outline: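 First, antagonism was screened by calcium flux in a force-coupled, inducible Hek293 Trex D2 line challenged with EC80 dopamine. Hits then went into an HTRF assay in cells stably expressing D1, testing inhibition of the D1 response.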
A general note: Time-resolved FRET reads energy transfer from a long-lived donor to a nearby acceptor.

Inconclusive results are not listed. The source made the active and inactive calls. Calls follow the shape of the dose curve; as a rule, active = well fitted curve in the direction sought with a large enough effect; inconclusive = small, poorly fitted or top-dose-only effect, or another doubt; inactive = no such curve, though single readings can be large; an effect the other way counts as inactive or inconclusive.

Chain of Glutaminase kidney isoform, mitochondrial (Homo sapiens) (O94925 whole entry, looked up, canonical isoform): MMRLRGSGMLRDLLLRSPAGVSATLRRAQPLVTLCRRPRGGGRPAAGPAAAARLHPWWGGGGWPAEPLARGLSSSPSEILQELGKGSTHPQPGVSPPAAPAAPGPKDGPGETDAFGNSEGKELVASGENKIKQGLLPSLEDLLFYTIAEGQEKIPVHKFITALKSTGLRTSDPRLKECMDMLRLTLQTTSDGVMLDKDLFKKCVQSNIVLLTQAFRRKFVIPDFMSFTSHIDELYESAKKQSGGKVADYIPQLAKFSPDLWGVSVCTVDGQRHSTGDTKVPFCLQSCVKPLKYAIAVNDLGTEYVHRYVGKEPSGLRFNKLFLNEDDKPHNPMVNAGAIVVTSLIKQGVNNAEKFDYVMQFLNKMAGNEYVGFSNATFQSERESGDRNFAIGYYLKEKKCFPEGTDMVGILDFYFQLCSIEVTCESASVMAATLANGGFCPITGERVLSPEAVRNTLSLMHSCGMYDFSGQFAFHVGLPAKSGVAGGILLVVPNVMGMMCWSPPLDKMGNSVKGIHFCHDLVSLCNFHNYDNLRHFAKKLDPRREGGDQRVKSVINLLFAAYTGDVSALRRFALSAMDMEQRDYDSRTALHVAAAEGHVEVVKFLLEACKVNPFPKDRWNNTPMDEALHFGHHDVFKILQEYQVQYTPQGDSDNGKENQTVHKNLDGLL
Chain of Glucagon-like peptide 1 receptor (Homo sapiens) (P43220 whole entry, looked up): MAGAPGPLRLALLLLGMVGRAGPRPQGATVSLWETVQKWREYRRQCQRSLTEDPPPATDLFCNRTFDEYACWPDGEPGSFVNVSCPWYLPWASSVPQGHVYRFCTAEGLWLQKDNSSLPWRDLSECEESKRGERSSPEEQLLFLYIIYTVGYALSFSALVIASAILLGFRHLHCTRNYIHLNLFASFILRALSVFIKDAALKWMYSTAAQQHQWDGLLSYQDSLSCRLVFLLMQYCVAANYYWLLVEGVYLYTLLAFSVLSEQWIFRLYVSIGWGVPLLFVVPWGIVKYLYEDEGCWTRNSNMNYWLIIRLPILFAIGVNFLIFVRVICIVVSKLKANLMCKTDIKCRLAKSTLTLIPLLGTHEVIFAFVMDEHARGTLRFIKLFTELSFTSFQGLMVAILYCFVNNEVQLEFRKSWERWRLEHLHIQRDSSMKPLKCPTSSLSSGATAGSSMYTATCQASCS

For `O=C(Oc1ccc([N+](=O)[O-])cc1)N1CCC(C(O)(c2ccc3c(c2)OCO3)c2ccc3c(c2)OCO3)CC1`, the Potency entry in assay [1] was “inactive”.

For the compound `Cc1c(C(=O)Nc2cccc(C(F)(F)F)c2)cc(-c2ccccc2)n1CCCN1CCOCC1`, the Potency entry in assay [1] is “inactive”.

Regarding `Cn1cnc(CCN)c1`, the Potency result in assay [2] and in assay [6] was “inactive” in each case. The call in assay [3], in assay [4] and in assay [5] was inactive.

Regarding `CO[C@H]1C=CC=C(C)C(=O)NC2=CC(=O)C(NCCN(C)C)=C(C[C@@H](C)C[C@H](OC)[C@@H](O)[C@@H](C)C=C(C)[C@@H]1OC(N)=O)C2=O`, in assay [1], the Potency is 20.9 µM (active).

On to `CC(C)Oc1cccnc1N(C)C1CCN(Cc2ccccc2)CC1`, for which the Potency entry in assay [2] and in assay [6] was “inactive” in each case. Further, the result in assay [3], in assay [4] and in assay [5] was inactive.

As to `O=C1CCCN1CC#CCN1CCCC1`, the Potency result in assay [2] and in assay [6] was “inactive” each time. The compound was called inactive in assay [3], in assay [4] and in assay [5].

Turning to `CC(Cc1ccc(O)cc1)NCC(O)c1cc(O)cc(O)c1` (configuration not stated), the Potency in assay [2] is 4.47 µM (active). The compound was classed as inactive in assay [3] and in assay [5]. Moreover, the Potency entry in assay [6] is “inactive”.

Turning to `Cc1c(C(=O)c2cccc3ccccc23)c2cccc3c2n1[C@H](CN1CCOCC1)CO3`, the compound was classed as inactive in assay [3], in assay [4] and in assay [5]. For the same compound, the Potency result in assay [6] is “inactive”.

Regarding `Cc1nccc2c1[nH]c1ccccc12`, the Potency result in assay [2] and in assay [6] was “inactive” in each case. In addition, the compound was classed as inactive in assay [3], in assay [4] and in assay [5].

With `CC1CC(C)C(=O)C(C(O)CC2CC(=O)NC(=O)C2)C1` (configuration not stated), the Potency entry in assay [1] was “inactive”.

In the case of `CC(=O)Nc1ccc(OC[C@](C)(O)C(=O)Nc2ccc([N+](=O)[O-])c(C(F)(F)F)c2)cc1`, the Potency result in assay [1] was “inactive”.

Consider `C[C@@H](N)Cc1cnc[nH]1`, for which the Potency result in assay [2] and in assay [6] was “inactive” in each case. In addition, the compound was called inactive in assay [3], in assay [4] and in assay [5].

Turning to `CC[C@@H](C(=O)O)C1CC[C@H](C)C([C@@H](C)[C@H](O)[C@H](C)C(=O)[C@H](CC)C2O[C@]3(C=C[C@@H](O)[C@]4(CC[C@@](C)(C5CC[C@](O)(CC)[C@H](C)O5)O4)O3)[C@H](C)C[C@@H]2C)O1` (some centres not stated), the Potency in assay [1] is 8.33 µM (active).

In the case of `NC1CCc2cc(O)c(O)cc2C1` (configuration not stated), the result in assay [4] and in assay [5] was inactive. Moreover, in assay [6], the Potency was 0.0164 µM (active).
